Test [1] in a line: CEETOX_H295R_OHPROG: CeeTox H295R High-throughput Steroidogenesis Assay for OH-Progesterone (OHPROG) (AID 2283435). Conditions: actives raise or lower the signal. An outline of the steps: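 H295R adrenal cells prestimulated 48 h with 10 uM forskolin, then exposed 48 h to chemical (0.1% DMSO final). 17alpha-hydroxyprogesterone in medium quantified by HPLC-MS/MS; bidirectional fit versus DMSO, with MTT viability measured in the same wells.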

Test [2] in a line: CEETOX_H295R_PROG: CeeTox H295R High-throughput Steroidogenesis Assay for Progesterone (PROG) (AID 2283442).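 As to AC50: human H295R adrenal cells primed with 10 µM forskolin before dosing.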 Conditions: actives raise or lower the signal. An outline of the steps:
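Steps: seed H295R cells and let them adhere overnight; prime 48 h with 10 uM forskolin; dose with compound in DMSO at 0.1% final for 48 h; extract medium steroids with MTBE; measure progesterone by LC-MS/MS. MTT viability was run in the same wells.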

Read-out in test [3]: Tumor necrosis factor receptor superfamily member 6 (Homo sapiens) (UniProt P25445)
Kind of test: LTEA_HepaRG_FAS: Life Technologies and Expression Analysis (LTEA) Assay for Fas cell surface death receptor (FAS) using HepaRG (AID 2283447). Conditions: mRNA level, 48 h; actives raise or lower the signal. In a few lines:
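Differentiated HepaRG cells in serum-free induction medium were exposed 48 h to 8 half-log concentrations up to 100 uM in 0.5% DMSO, in duplicate. FAS mRNA was measured by qRT-PCR normalised to ACTB, GAPDH and POLR2A; bidirectional fit versus DMSO.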

Read-out in test [4]: Fatty acid synthase (Homo sapiens) (UniProt P49327)
Kind of test: LTEA_HepaRG_FASN: Life Technologies and Expression Analysis (LTEA) Assay for Fatty Acid Synthase (FASN) using HepaRG (AID 2283448).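 As to AC50: differentiated human HepaRG liver cells in serum-free induction medium.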 Conditions: mRNA level, 48 h; actives raise or lower the signal. In a few lines: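 Differentiated HepaRG cells in serum-free induction medium exposed 48 h in duplicate to eight half-log concentrations, top 100 uM, 0.5% DMSO. FASN mRNA by qRT-PCR normalised to ACTB, GAPDH, POLR2A; bidirectional fit versus DMSO.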

Read-out in test [5]: Cyclin D2 (CCND2), CCND2 (gene 894)
Description: LTEA_HepaRG_CCND2: Life Technologies and Expression Analysis (LTEA) Assay for Cyclin D2 (CCND2) using HepaRG (AID 2283449).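 Also: CCND2 transcript measured by TaqMan qRT-PCR and normalised to three housekeeping genes.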 Conditions: mRNA level, 48 h; actives raise or lower the signal. In a few lines: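 Chemicals in 0.5% DMSO, eight half-log concentrations from 100 uM top, were applied in duplicate for 48 h to human HepaRG cells in serum-free induction medium. CCND2 mRNA by TaqMan qRT-PCR, normalised to ACTB/GAPDH/POLR2A; bidirectional fit versus DMSO.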

A short description of test [6]: CEETOX_H295R_CORTIC: CeeTox H295R High-throughput Steroidogenesis Assay for Corticosterone (CORTIC) (AID 2283437).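 Also: corticosterone secreted into medium quantified by mass spectrometry.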 As to conditions: actives raise or lower the signal. In a few lines: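 H295R adrenal cells prestimulated 48 hours with 10 uM forskolin, then exposed 48 hours to chemical in 0.1% DMSO. Corticosterone in medium measured by HPLC-MS/MS after MTBE extraction; MTT viability in the same wells; bidirectional fit versus DMSO.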

A short description of test [7]: CEETOX_H295R_CORTISOL: CeeTox H295R High-throughput Steroidogenesis Assay for Cortisol (AID 2283438).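 Also: cortisol secreted into medium quantified by LC-MS/MS.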 Conditions: actives raise or lower the signal. An outline of the steps:
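Forskolin-primed H295R cells (10 uM, 48 h) treated 48 h with test chemical in 0.1% DMSO. Cortisol in medium quantified by MTBE extraction and HPLC-MS/MS; bidirectional fit vs DMSO, MTT viability in same wells.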

The nature of test [8]: CEETOX_H295R_DOC: CeeTox H295R High-throughput Steroidogenesis Assay for DOC (AID 2283439). Conditions: actives raise or lower the signal. In a few lines: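 H295R cells prestimulated 48 h with 10 uM forskolin, then exposed 48 h to test chemical (0.1% DMSO final). Medium 11-deoxycorticosterone measured by HPLC-MS/MS after MTBE extraction; bidirectional fit vs DMSO, viability checked by MTT in same wells.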

The nature of test [9]: CEETOX_H295R_ESTRADIOL: CeeTox H295R High-throughput Steroidogenesis Assay for Estradiol (AID 2283440).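 Also: estradiol secreted into medium quantified by LC-MS/MS after dansyl derivatisation.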 As to conditions: actives raise or lower the signal. In a few lines: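 Estradiol secreted into the medium was measured by tandem mass spectrometry after liquid-liquid extraction and dansylation. Human H295R cells had been forskolin-primed (10 uM, 48 h) before a 48 h chemical exposure with 0.1% DMSO.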

Test [10] can be described thus: CEETOX_H295R_ANDR: CeeTox H295R High-throughput Steroidogenesis Assay for Androstenedione (ANDR) (AID 2283436). As to conditions: actives raise or lower the signal. In a few lines: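 H295R cells, following OECD 456 with minor changes, exposed to chemicals for 48 h. Androstenedione in the medium was quantified by HPLC-MS/MS after MTBE extraction. Fitting was bidirectional versus DMSO; chemicals were diluted until MTT viability was ≥70%.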

SMILES strings stand for the structures. Activity calls are given as the source filed them. The calls were made as follows: active = hit-call score of the fitted dose curve at least 0.9, where 1 is the maximum; inactive = score below 0.9.

25 molecules from PubChem BioAssay (EPA / NIEHS) can be followed below.

Chain of Fatty acid synthase (Homo sapiens) (P49327 whole entry, looked up): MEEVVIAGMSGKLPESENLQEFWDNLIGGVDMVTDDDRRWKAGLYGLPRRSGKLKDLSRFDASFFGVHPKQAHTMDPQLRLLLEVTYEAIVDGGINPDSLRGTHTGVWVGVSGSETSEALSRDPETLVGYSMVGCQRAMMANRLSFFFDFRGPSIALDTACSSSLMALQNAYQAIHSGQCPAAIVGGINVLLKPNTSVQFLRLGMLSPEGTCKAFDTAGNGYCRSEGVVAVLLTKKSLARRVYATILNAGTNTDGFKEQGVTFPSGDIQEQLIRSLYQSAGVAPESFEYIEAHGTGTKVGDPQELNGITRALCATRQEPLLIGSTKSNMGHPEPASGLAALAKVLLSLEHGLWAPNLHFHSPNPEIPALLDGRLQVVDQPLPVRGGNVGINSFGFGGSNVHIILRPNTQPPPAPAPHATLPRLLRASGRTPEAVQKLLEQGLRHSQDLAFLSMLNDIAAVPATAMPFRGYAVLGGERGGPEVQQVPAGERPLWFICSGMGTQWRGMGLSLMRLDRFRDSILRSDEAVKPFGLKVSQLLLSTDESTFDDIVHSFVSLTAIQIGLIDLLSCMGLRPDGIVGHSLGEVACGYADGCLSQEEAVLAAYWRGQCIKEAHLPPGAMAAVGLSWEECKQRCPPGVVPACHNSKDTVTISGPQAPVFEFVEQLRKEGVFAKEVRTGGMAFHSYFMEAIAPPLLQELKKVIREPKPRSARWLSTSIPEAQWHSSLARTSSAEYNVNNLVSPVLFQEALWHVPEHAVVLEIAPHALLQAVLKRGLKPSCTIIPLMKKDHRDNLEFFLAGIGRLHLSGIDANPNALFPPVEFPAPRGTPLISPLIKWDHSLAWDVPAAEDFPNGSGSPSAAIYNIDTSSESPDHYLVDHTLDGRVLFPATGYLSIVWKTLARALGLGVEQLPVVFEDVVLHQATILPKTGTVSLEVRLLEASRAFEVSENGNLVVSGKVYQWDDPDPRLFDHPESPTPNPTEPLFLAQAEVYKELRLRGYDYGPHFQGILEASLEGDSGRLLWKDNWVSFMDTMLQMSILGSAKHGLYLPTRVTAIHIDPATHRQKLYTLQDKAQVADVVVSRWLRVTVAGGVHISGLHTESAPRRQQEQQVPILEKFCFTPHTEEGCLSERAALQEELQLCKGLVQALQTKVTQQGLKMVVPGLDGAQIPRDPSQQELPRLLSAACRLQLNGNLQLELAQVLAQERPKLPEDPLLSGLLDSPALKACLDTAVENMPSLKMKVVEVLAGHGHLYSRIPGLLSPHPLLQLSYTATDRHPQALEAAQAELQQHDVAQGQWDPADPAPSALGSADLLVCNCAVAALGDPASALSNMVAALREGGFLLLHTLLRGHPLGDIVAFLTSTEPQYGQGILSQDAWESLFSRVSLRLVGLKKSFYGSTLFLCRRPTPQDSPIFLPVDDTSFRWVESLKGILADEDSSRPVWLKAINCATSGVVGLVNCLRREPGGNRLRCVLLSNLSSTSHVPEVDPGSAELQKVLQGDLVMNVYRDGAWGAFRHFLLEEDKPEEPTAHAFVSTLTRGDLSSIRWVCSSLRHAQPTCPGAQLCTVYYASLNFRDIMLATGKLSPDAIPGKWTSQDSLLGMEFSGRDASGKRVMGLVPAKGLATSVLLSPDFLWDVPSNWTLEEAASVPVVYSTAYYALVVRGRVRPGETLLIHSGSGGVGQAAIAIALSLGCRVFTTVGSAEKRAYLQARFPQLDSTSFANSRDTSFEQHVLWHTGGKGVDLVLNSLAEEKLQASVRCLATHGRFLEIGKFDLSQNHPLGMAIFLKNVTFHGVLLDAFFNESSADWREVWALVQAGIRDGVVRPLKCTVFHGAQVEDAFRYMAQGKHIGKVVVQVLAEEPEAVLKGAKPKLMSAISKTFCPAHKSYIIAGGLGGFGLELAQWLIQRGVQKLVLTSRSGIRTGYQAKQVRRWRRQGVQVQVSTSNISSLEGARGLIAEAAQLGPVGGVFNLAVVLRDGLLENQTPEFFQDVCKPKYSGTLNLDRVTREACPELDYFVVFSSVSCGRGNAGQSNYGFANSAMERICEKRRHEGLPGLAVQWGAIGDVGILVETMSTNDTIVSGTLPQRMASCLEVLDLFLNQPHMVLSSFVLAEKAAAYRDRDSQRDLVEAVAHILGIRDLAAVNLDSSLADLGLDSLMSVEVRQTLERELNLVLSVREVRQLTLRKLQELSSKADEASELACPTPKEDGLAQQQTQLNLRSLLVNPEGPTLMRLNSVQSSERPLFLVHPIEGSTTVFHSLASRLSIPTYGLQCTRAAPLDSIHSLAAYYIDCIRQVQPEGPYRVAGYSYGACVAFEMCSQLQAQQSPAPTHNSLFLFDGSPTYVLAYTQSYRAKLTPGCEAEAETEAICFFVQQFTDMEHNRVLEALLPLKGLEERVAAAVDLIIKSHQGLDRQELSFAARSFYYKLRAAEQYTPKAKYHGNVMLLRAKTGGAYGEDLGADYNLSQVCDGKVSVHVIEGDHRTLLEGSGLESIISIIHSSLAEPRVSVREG

Consider `CC(C)NC(=O)N1CC(=O)N(c2cc(Cl)cc(Cl)c2)C1=O`, for which the AC50 is 19 µM (active) in test [1], 16.9 µM (active) in test [2] and 16.2 µM (active) in test [4]. In addition, the outcome in [3] and in test [5] was inactive.

For `O=C(Nc1ccccc1-c1ccc(Cl)cc1)c1cccnc1Cl`, the call in [1], in test [6], in [7], in test [9], in [3] and in test [4] was inactive. Besides, the molecule was classed as inactive in [5]. Further, the AC50 in test [8] was 9.59 µM (active); in test [2] it was 13.1 µM (active).

For `CNC(=O)Oc1cccc2ccccc12`, the molecule was called inactive in test [1], in test [2], in [3] and in [4]. For the same molecule, the AC50 in [5] was 19.3 nM (active).

As to `CCOP(=S)(OCC)Oc1nc(Cl)n(C(C)C)n1`, the AC50 in test [1] is 35.8 µM (active); in test [2], 61.8 µM (active); in test [4] it was 30.5 µM (active). For the same molecule, the outcome in test [6], in test [7], in [8], in [3] and in test [5] was inactive.

Take `CCNP(=S)(OC)O/C(C)=C/C(=O)OC(C)C` (stereo not drawn): the molecule was classed as inactive in test [1], in test [7], in test [9], in test [3] and in test [5]. The AC50 is 50 µM (active) in [6], 50 µM (active) in test [8], 50 µM (active) in [2] and 36.3 µM (active) in test [4].

Take `COc1cc(Cl)c(OC)cc1Cl`: the result in test [1], in test [6], in test [7], in test [8], in [9] and in test [2] was inactive. Besides, the molecule was called inactive in [3], in test [4] and in test [5].

As for `CCOc1nc(C(Cl)(Cl)Cl)ns1`, the molecule was called inactive in test [1], in test [9], in [2] and in test [4]. Also, the AC50 in test [5] is 1110 nM (active).

On to `CC1(C)CCC(=Cc2ccc(Cl)cc2)C1(O)Cn1cncn1` (stereo not drawn), for which the molecule was called inactive in test [1], in test [10], in test [6], in test [9] and in test [3]. The concentration at half-maximal activity (AC50) in test [7] is 5 µM (active); in [8] it was 1.59 µM (active); in test [2], 0.716 µM (active); in [4] it was 6.85 µM (active).

Regarding `CC(C)Oc1cccc(NC(=O)c2ccccc2C(F)(F)F)c1`, the AC50 in test [1] is 13.7 µM (active); in test [7], 37.5 µM (active); in test [8], 7.26 µM (active); in [2], 8.93 µM (active); in [4], 65.2 µM (active); in [5], 39.8 nM (active). For the same molecule, the result in test [6], in test [9] and in test [3] was inactive.

Consider `COCc1cnc(C2=NC(C)(C(C)C)C(=O)N2)c(C(=O)O)c1` (stereo not drawn), for which the molecule was classed as inactive in test [1], in [10], in test [6], in test [7], in test [8] and in test [9]. Also, the molecule was classed as inactive in test [2], in [3], in [4] and in test [5].

Take `COC(=O)NC(=S)Nc1ccccc1NC(=S)NC(=O)OC`: the call in test [1], in [6], in test [7], in test [8], in test [9] and in test [2] was inactive. Also, the molecule was called inactive in test [3], in [4] and in [5].

Consider `CCN(CC)C(=O)C(C)Oc1cccc2ccccc12` (stereo not drawn), for which the result in [1], in test [9], in test [2], in [3], in [4] and in [5] was inactive.

For `CCCN(CC)CC1COC2(CCC(C(C)(C)C)CC2)O1` (stereo not drawn), the AC50 in test [1] is 0.112 µM (active); in test [8] it was 0.812 µM (active); in test [2] it was 0.38 µM (active); in test [4] it was 0.274 µM (active). The molecule was classed as inactive in test [6], in test [7], in [9], in test [3] and in [5].

On to `CCOC(=O)C(C)OC(=O)c1cc(Oc2ccc(C(F)(F)F)cc2Cl)ccc1[N+](=O)[O-]` (stereo not drawn), for which the result in [1], in [6], in test [7], in test [8], in test [9] and in test [2] was inactive. In addition, the outcome in test [3] was inactive. In test [4], the AC50 is 35.1 µM (active).

For the molecule `CCSC(=O)N1CCCCCC1`, the result in test [1], in [9], in [2], in [3] and in test [4] was inactive.

On to `CCC(C)n1c(=O)[nH]c(C)c(Br)c1=O` (stereo not drawn), for which the molecule was called inactive in test [1], in test [9], in [2], in test [3] and in [5]. Moreover, the AC50 in [4] was 14.1 µM (active).

Regarding `O=C1C2CC=CCC2C(=O)N1SC(Cl)(Cl)Cl` (stereo not drawn), the outcome in [1], in test [9], in [2], in test [3] and in test [5] was inactive. The AC50 in test [4] was 70.9 µM (active).

Regarding `Nc1cnn(-c2ccccc2)c(=O)c1Cl`, the result in test [1], in test [6], in [7], in test [8], in [9] and in [2] was inactive. The result in test [3], in [4] and in test [5] was inactive.

As for `CC(C)(C)C(=O)C(Oc1ccc(Cl)cc1)n1cncn1` (stereo not drawn), the AC50 in [1] is 21 µM (active); in test [7], 21.2 µM (active); in test [9] it was 21.7 µM (active); in test [2] it was 3.12 µM (active); in test [4], 50 µM (active). Besides, the molecule was called inactive in test [6], in test [8], in test [3] and in test [5].

For `COCC(C)N(C(=O)CCl)c1c(C)csc1C` (stereo not drawn), the outcome in test [3] and in [4] was inactive.

Turning to `Cc1c(COC(=O)[C@@H]2[C@H](/C=C(\Cl)C(F)(F)F)C2(C)C)cccc1-c1ccccc1`, the outcome in test [1], in [9], in test [2], in test [3], in [4] and in test [5] was inactive.

Consider `CCOc1cc(C(C)(C)C)ccc1C1COC(c2c(F)cccc2F)=N1` (stereo not drawn), for which the outcome in test [1], in test [10], in test [3], in test [4] and in [5] was inactive.

With `Cc1nc(N(C)C)nc(OC(=O)N(C)C)c1C`, the result in [1], in [6], in [7], in [8], in test [9] and in [2] was inactive. Moreover, the molecule was called inactive in test [3], in test [4] and in [5].

As to `COP(=S)(OC)SCn1nnc2ccccc2c1=O`, the AC50 in test [1] was 2.27 µM (active). Moreover, the molecule was classed as inactive in test [10], in [9], in [2], in [3], in test [4] and in test [5].

Take `Clc1nc(Cl)nc(Nc2ccccc2Cl)n1`: the molecule was called inactive in [1], in test [6], in test [7], in [9], in [2] and in test [3]. Further, the molecule was classed as inactive in [4] and in [5]. Also, the AC50 in test [8] was 2.71 µM (active).

Usually AC50 stands for the concentration at which the activity in the assay is half-maximal.
